Laboratory results published in PubChem BioAssay (NCATS).
Inconclusive results are not listed. A call without a number means that no potency is given here. Values without a mark were called inactive. Active and inactive are the calls of the source. The call rests on the fitted dose curve; in most records, active means well fitted cell-killing curve with a large enough effect; inconclusive means small, poorly fitted or top-dose-only effect, or effect the other way; inactive means flat fitted curve, though single readings scatter.

Each compound was assayed on CAOV3 (assay: Primary qHTS to identify gynecologic anti-cancer compounds using libraries of approved drugs and bioactive compounds (AID 1345084; further: nearly all actives have a fitted effect of over 55% in size)). Conditions: Gynecologic cancer cell panel viability, ATPlite luminescence, 48 h; series mostly up to 57.5 µM.
Description: National Center for Advancing Translational Sciences [NCATS] Assay Overview: Chemotherapeutic drug responses vary from cancer to cancer and from patient to patient. These variations could be caused by a number of factors including patient genomic background, tumor mutations, tumor heterogeneity, and aspects of drug treatment. Chemotherapeutic drug resistance is also a common issue and can lead to ineffective treatment and patient death. Here we have profiled the cell killing effects of thousands of compounds to characterize the responses in three gynecological cancers, identify cancer-selective compounds, and understand the diversity of responses to these compounds from pan-cancer suppressors to single cell line selective compounds. In this assay, we screened a 7,914 compound drug library that included approved drug and bioactive compounds in six ovarian, three cervical, and […] placental cancer cell lines using the ATPlite assay for cell viability. […] The cervical cancer cell lines included HeLa, Ca Ski, and C-33 A. The placental cancer cell lines included JEG-3. HEK 293T cells were used as the control cell line to determine the selectivity index. ATPlite is a luminescence based assay reliant on the conversion of a luciferase substrate to light in the presence of ATP. As a cytotoxic compound will suppress growth and decrease the number of cells, the concentration of ATP will decrease, and less light signal will be detected in the well.
Assay Protocol Summary: 1,000 cells in 4 uL of media were dispensed into white, solid bottom 1536-well plates using a Multidrop Combi (Thermo Scientific). The Assay plates were incubated for 16 hours at 37 C with 5% CO2 in assay plates, followed by the addition of 23 nL of DMSO or drug dissolved in DMSO. Each compound was assayed in five concentrations (0.092, 0.46, 2.3, 11.5, and 57.5 uM), using the automated Wako 1536 Pin Tool workstation and incubated at 37 C with 5% CO2 48 hours. 4 uL of ATPlite, the ATP monitoring reagent, was then added to the each well of the assay plates using the Multidrop Combi reagent dispenser followed by incubation for 15 minutes at room temperature. The resulting luminescence was measured using the ViewLux plate reader.
Potency means the concentration at half of the fitted maximal effect.

SMILES	Potency	activity change, negative = cytotoxicity
c1ccc(-c2oc3ncnc(NC[C@@H]4CCCO4)c3c2-c2ccccc2)cc1	inactive	
CCn1c(-c2nonc2N)nc2cncc(CNC3CCNCC3)c21	inactive	
O=C(CO)N1CCC(c2[nH]nc(-c3ccc(Cl)cc3)c2-c2ccncn2)CC1	inactive	
Cc1ccccc1C(=O)c1ccc(Nc2ccc(Br)cc2N)cc1Cl	inactive	
CNC(=O)c1c(-c2ccc(F)cc2)oc2cc(N(CCO)S(C)(=O)=O)c(C3CC3)cc12	inactive	
CS(=O)(=O)c1ccc(C2=C(c3ccccc3)C(=O)OC2)cc1	inactive	
O=C(O)CCNc1cc(N2CCc3ccccc3CC2)nc(-c2ccccn2)n1	inactive	
COc1ccc(-c2cc3nccn3c(Nc3ncccc3C(N)=O)n2)cc1OC	inactive	
CN(C)c1ccc(-c2nc3ncc(Cl)c(N4CCN(CC(=O)Nc5nccs5)CC4)c3[nH]2)cc1	inactive	
COc1nccc(-c2c(-c3ccc(F)cc3)ncn2C2CCNCC2)n1	inactive	
Nc1[nH]nc2nnc(-c3c(-c4ccccc4)nn4ccccc34)cc12	inactive	
Cc1cnc(CNC(=O)c2c(=O)c3ccc(N4CCCN(C)CC4)nc3n3c2sc2ccccc23)cn1		-1.16% [at 11.6 µM]
N#CC1(c2cccc(C(=O)Nc3cc(Oc4ccc5nc(NC(=O)C6CC6)sc5n4)ccc3F)c2Cl)CC1	11200 nM (active)	
c1cc(OCCN2CCCCC2)cc(-c2n[nH]c3ccc(-c4ncn[nH]4)cc23)c1	inactive	
CN(C)c1nc(Cc2ccc(NC(=O)c3ccc(C(F)(F)F)cc3)cc2)nc(N(C)C)c1CC(=O)O	inactive	
Cc1cc(C(C)Nc2ccccc2)c2nc(N3CCOCC3)cc(=O)n2c1 (stereo not given)	inactive	
CN[C@@H](C)[C@H]1[C@H](O)C[C@@]2(C)[C@@H]3CC[C@H]4C(C)(C)[C@@H](NC)CC[C@@]45C[C@@]35CC[C@]12C		7.65% [at 11.6 µM]
COc1ccnc(CS(=O)c2nc3ccc(OC(F)F)cc3[nH]2)c1OC (stereo not given)	inactive	
CN(C)CCCNC(=O)c1ccc(-c2cc(O)c3ncccc3c2)cc1	inactive	
Fc1ccc(CNc2ncnc3ccc(F)cc23)cc1	inactive	

SMILES	Potency	activity change, negative = cytotoxicity
NC(=O)c1ccc(N(C(N)=O)c2c(F)cccc2F)nc1-c1ccc(F)cc1F	inactive	
CC[C@H](CC#N)OC(=O)N[C@@H](C)c1cccc(NC(=O)Nc2ccc(-c3cnco3)c(OC)c2)c1	inactive	
C[C@@H](NC(=O)c1ncnc(N)c1Cl)c1ncc(C(=O)Nc2cc(C(F)(F)F)c(Cl)cn2)s1	inactive	
Nc1ccc(-c2ccc3ncc4ccc(=O)n(-c5cccc(C(F)(F)F)c5)c4c3c2)cn1	631 nM (active)	
CC(=O)Nc1cccc(-n2c(=O)n(C3CC3)c(=O)c3c(Nc4ccc(I)cc4F)n(C)c(=O)c(C)c32)c1	inactive	
O=C(Nc1ccc(OC(F)(F)F)cc1)c1sccc1NCc1ccnc2ccccc12	inactive	
O=C1C(c2c(O)[nH]c3ccccc23)=Nc2ccccc21	inactive	
COc1ccc(-c2ccc3ncc4c(c3c2)n(-c2ccc(N3CCNCC3)c(C(F)(F)F)c2)c(=O)n4C)cn1	2510 nM (active)	
Cc1ccccc1-n1c(Cn2nc(-c3cccc(O)c3)c3c(N)ncnc32)nc2cccc(C)c2c1=O	inactive	
CCN1CCN(c2ccc(Nc3cc(N(C)C(=O)Nc4c(Cl)c(OC)cc(OC)c4Cl)ncn3)cc2)CC1	inactive	
COc1ccc(CCC(=O)Nc2nc3ccc(Cl)cc3s2)cc1OC	inactive	
COC(=O)N1CCN(Cc2cccc(NC(=O)Nc3ccc(C)nc3)c2F)CC1	inactive	
CCCCC[C@H](O)C=C[C@H]1[C@H](O)CC(=O)[C@H]1CC=CCCCC(=O)O	inactive	
CNC(=O)c1ccc2c(C(=Nc3cccc(CN(C)C)c3)c3ccccc3)c(O)[nH]c2c1	inactive	
Cc1cnc(-c2cc(N3CCN(C(=O)CCS(C)(=O)=O)CC3)ncc2Cl)c(C)c1	inactive	
O=S(=O)(O)c1ccc2cc(N=Nc3cc(S(=O)(=O)O)c4cccnc4c3O)ccc2c1	inactive	
Cc1nc2c([nH]1)CCN(C(=O)c1ccc(NC(=O)c3ccccc3-c3ccccc3)cc1)c1ccccc1-2	inactive	
O=C(Nc1cccc2c(=O)cc(-c3nn[nH]n3)oc12)c1ccc(OCCCCc2ccccc2)cc1	inactive	
COc1cc(Nc2nc3ccccc3nc2NS(=O)(=O)c2ccc(NC(=O)c3ccc(C)c(OC)c3)cc2)cc(OC)c1	inactive	
C[C@@H]1C[C@H]2[C@@H]3CCC4=CC(=O)C=C[C@]4(C)[C@@]3(F)[C@@H](O)C[C@]2(C)[C@@]1(O)C(=O)CO	inactive	
